# Test results reported in PubChem BioAssay (EPA / NIEHS).
# The source made the active and inactive calls. Rule for the calls: active = hit-call score of the fitted dose curve at least 0.9, where 1 is the maximum; inactive = score below 0.9.
# Columns and labels:
# Details in all cases: mRNA level, 48 h; actives raise or lower the signal
# [1] = read-out: Cytochrome P450 (CYP2B6), CYP2B6 (gene 1555); assay: LTEA_HepaRG_CYP2B6: Life Technologies and Expression Analysis (LTEA) Assay for Cytochrome P450 (CYP2B6) using HepaRG (AID 2283481)
# Method in brief: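 Differentiated HepaRG cells, serum-free induction medium, exposed 48 h in duplicate to 8-point half-log concentrations from 100 uM in 0.5% DMSO. CYP2B6 mRNA by qRT-PCR, normalized to ACTB, GAPDH, POLR2A; bidirectional fit versus DMSO.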
# [2] = read-out: Cytochrome P450 2C19 (Homo sapiens) (UniProt P33261); assay: LTEA_HepaRG_CYP2C19: Life Technologies and Expression Analysis (LTEA) Assay for CYP2C19 using HepaRG (AID 2283482)
# Method in brief: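 Differentiated human HepaRG cells were exposed for 48 h in serum-free induction medium to 8 concentrations (top 100 uM, half-log steps, 0.5% DMSO). CYP2C19 mRNA was measured by qRT-PCR, normalized to ACTB/GAPDH/POLR2A, and fitted bidirectionally against DMSO.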
# [3] = read-out: CYP2C8 (gene 1558); assay: LTEA_HepaRG_CYP2C8: Life Technologies and Expression Analysis (LTEA) Assay for CYP2C8 using HepaRG (AID 2283483)
# Method in brief: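 This is a transcriptional endpoint in HepaRG cultures: 48 h exposure, highest concentration 100 uM. CYP2C8 mRNA is quantified by TaqMan qRT-PCR.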
# [4] = read-out: CYP2C9 (gene 1559); assay: LTEA_HepaRG_CYP2C9: Life Technologies and Expression Analysis (LTEA) Assay for CYP2C9 using HepaRG (AID 2283484)
# Method in brief: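 Eight-point concentration-response (highest 100 uM, half-log dilutions) in HepaRG cells for 48 h; CYP2C9 expression by qRT-PCR normalized to ACTB, GAPDH, POLR2A. Bidirectional fit, DMSO baseline.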
# [5] = read-out: CYP2E1 (gene 1571); assay: LTEA_HepaRG_CYP2E1: Life Technologies and Expression Analysis (LTEA) Assay for CYP2E1 using HepaRG (AID 2283485)
# Method in brief: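 CYP2E1 transcript measured by Fluidigm qRT-PCR against three housekeeping genes in human HepaRG cells treated 48 h (top 100 uM, half-log steps, 0.5% DMSO vehicle). Gain or loss fitted relative to DMSO baseline.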
# [6] = read-out: CYP4A11 (gene 1579); assay: LTEA_HepaRG_CYP4A11: Life Technologies and Expression Analysis (LTEA) Assay for CYP4A11 using HepaRG (AID 2283486)
# Method in brief: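 Differentiated HepaRG cells, serum-free induction medium, exposed 48 h in duplicate to 8-point half-log series from 100 uM in 0.5% DMSO. CYP4A11 mRNA measured by qRT-PCR, normalized to ACTB, GAPDH, POLR2A; bidirectional fit versus DMSO.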
# [7] = read-out: Cytochrome P450 3A4 (Homo sapiens) (UniProt P08684); assay: LTEA_HepaRG_CYP3A4: Life Technologies and Expression Analysis (LTEA) Assay for CYP3A4 using HepaRG (AID 2283487)
# Method in brief: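 HepaRG, 48 h exposure, 8-pt CRC from 100 uM (half-log), 0.5% DMSO, duplicates; serum-free induction medium. Readout: CYP3A4 mRNA, qRT-PCR, ACTB/GAPDH/POLR2A normalization. Bidirectional fit vs DMSO.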
# [8] = read-out: DNA damage-inducible transcript 3 (DDIT3), DDIT3 (gene 1649); assay: LTEA_HepaRG_DDIT3: Life Technologies and Expression Analysis (LTEA) Assay for DNA damage-inducible transcript 3 (DDIT3) using HepaRG (AID 2283488)
# Method in brief: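 DDIT3 transcript was quantified by qRT-PCR with ACTB/GAPDH/POLR2A normalization after 48 h chemical treatment of differentiated HepaRG cells in 0.5% DMSO. Dosing was eight-point, half-log, top 100 uM, duplicate wells. Curves fitted bidirectionally versus DMSO.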
# [9] = read-out: Pro-epidermal growth factor (Homo sapiens) (UniProt P01133); assay: LTEA_HepaRG_EGF: Life Technologies and Expression Analysis (LTEA) Assay for Epidermal growth factor (EGF) using HepaRG (AID 2283489)
# Method in brief: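 Differentiated human HepaRG cells, plated 48 h then switched to serum-free induction medium, were exposed for 48 h to test chemicals (8-point half-log series, top 100 uM, 0.5% DMSO). EGF mRNA was quantified by qRT-PCR, normalized to ACTB, GAPDH, POLR2A.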
# [10] = read-out: Early growth response protein 1 (EGR1) transcription factor, EGR1 (gene 1958); assay: LTEA_HepaRG_EGR1: Life Technologies and Expression Analysis (LTEA) Assay for Early growth response protein 1 (EGR1) transcription factor using HepaRG (AID 2283490)
# Method in brief: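 EGR1 expression change in human HepaRG after 48 h chemical exposure, assessed by housekeeping-normalized qRT-PCR; concentration-response up to 100 uM, fitted in both directions against DMSO controls.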
# Chain of Cytochrome P450 3A4 (Homo sapiens) (P08684 whole entry, looked up): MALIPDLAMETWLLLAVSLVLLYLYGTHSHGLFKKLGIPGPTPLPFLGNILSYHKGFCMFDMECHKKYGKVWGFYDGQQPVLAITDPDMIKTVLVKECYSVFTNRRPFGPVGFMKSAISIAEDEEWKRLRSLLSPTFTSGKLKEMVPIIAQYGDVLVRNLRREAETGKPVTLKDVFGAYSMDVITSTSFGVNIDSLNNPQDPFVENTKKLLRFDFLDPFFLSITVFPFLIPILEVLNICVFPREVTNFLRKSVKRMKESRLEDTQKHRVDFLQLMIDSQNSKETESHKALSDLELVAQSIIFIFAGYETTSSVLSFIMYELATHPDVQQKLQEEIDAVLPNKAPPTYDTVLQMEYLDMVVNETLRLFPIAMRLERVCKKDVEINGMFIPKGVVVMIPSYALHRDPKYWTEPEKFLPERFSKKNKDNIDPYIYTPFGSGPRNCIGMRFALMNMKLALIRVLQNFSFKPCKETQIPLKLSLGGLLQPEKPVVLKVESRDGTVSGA
# Chain of Cytochrome P450 2C19 (Homo sapiens) (P33261 whole entry, looked up): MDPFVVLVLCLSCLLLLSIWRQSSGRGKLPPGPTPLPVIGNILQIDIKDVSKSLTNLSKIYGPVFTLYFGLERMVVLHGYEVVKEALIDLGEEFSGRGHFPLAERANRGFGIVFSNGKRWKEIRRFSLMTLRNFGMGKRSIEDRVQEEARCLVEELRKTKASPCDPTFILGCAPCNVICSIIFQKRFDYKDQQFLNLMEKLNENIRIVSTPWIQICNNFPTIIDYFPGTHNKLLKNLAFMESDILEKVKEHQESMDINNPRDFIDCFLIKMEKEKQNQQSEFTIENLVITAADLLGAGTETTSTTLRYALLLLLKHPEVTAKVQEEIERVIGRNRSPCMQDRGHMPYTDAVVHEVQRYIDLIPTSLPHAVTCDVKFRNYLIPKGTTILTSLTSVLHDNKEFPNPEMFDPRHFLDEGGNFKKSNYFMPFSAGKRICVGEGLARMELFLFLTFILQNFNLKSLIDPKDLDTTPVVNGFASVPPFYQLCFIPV
Structure (SMILES),outcome [1],outcome [2],outcome [3],outcome [4],outcome [5],outcome [6],outcome [7],outcome [8],outcome [9],outcome [10],AC50 [1],AC50 [2],AC50 [3],AC50 [4],AC50 [5],AC50 [6],AC50 [7],AC50 [8],AC50 [10],AC50 [9]
O=[N+]([O-])C(CO)(CO)CO,inactive,inactive,inactive,inactive,inactive,inactive,inactive,inactive,inactive,inactive,–,–,–,–,–,–,–,–,–,–
Cc1cc(=O)[nH]c(=S)[nH]1,inactive,inactive,inactive,inactive,inactive,inactive,inactive,inactive,inactive,inactive,–,–,–,–,–,–,–,–,–,–
CCNc1cccc(C)c1,inactive,inactive,inactive,inactive,inactive,inactive,inactive,inactive,inactive,inactive,–,–,–,–,–,–,–,–,–,–
CC(=O)Oc1ccccc1C(=O)O,inactive,inactive,inactive,inactive,inactive,inactive,inactive,inactive,inactive,inactive,–,–,–,–,–,–,–,–,–,–
COc1ccc(S(=O)(=O)N2C(=O)[C@@](c3ccccc3OC)(N3C[C@H](O)C[C@H]3C(=O)N(C)C)c3cc(Cl)ccc32)c(OC)c1,–,–,–,–,–,–,–,–,inactive,–,28.9 µM (active),21.5 µM (active),23 µM (active),20.5 µM (active),33.6 µM (active),26.6 µM (active),32.9 µM (active),73.8 µM (active),81.1 µM (active),–
CC(=O)C(C)=CC1C(C)=CCCC1(C)C (stereo not given),inactive,inactive,inactive,inactive,inactive,inactive,inactive,inactive,inactive,inactive,–,–,–,–,–,–,–,–,–,–
CCc1c(C(=O)NN2CCCCC2)nn(-c2ccc(Cl)cc2Cl)c1-c1ccc(Br)cc1,–,–,–,–,–,–,–,–,inactive,–,30 µM (active),34.6 µM (active),23.6 µM (active),30.4 µM (active),22.4 µM (active),15.9 µM (active),31.7 µM (active),32.5 µM (active),12.2 µM (active),–
C=CCc1ccc(O)c(OC)c1,inactive,inactive,inactive,inactive,inactive,inactive,inactive,inactive,inactive,inactive,–,–,–,–,–,–,–,–,–,–
COCCOCCOC,–,inactive,–,inactive,inactive,inactive,inactive,–,–,inactive,0.993 µM (active),–,0.712 µM (active),–,–,–,–,1.38 µM (active),–,1.09 µM (active)
CC1(C)CC(N=C=O)CC(C)(CN=C=O)C1 (stereo not given),inactive,inactive,inactive,inactive,–,inactive,inactive,inactive,inactive,inactive,–,–,–,–,24 µM (active),–,–,–,–,–
COc1ccc2c(c1)c(CC(=O)O)c(C)n2C(=O)c1ccc(Cl)cc1,inactive,inactive,inactive,inactive,–,inactive,inactive,inactive,inactive,inactive,–,–,–,–,21.3 µM (active),–,–,–,–,–
COCCOC[C@H](CC1(C(=O)NC2CCC(C(=O)O)CC2)CCCC1)C(=O)Oc1ccc2c(c1)CCC2 (stereo not given in full),inactive,inactive,inactive,inactive,inactive,inactive,inactive,inactive,inactive,inactive,–,–,–,–,–,–,–,–,–,–
Cc1ccc(C(C)C)c(O)c1,inactive,inactive,inactive,inactive,inactive,inactive,inactive,inactive,inactive,inactive,–,–,–,–,–,–,–,–,–,–
O=C(N[C@@H](Cc1ccccc1)[C@@H](O)C(=O)N1C[C@@H](O)[C@@H](O)C1)c1cc2cc(Cl)ccc2[nH]1,–,–,inactive,–,inactive,–,inactive,–,inactive,inactive,11.9 µM (active),4.24 µM (active),–,12.5 µM (active),–,89.9 µM (active),–,73.1 µM (active),–,–
Cc1nc(C)nc(N2C[C@@H](C)N(c3ccnc([C@@H](C)O)n3)[C@@H](C)C2)n1,inactive,inactive,inactive,–,inactive,–,inactive,inactive,inactive,inactive,–,–,–,25 µM (active),–,9.39 µM (active),–,–,–,–
NC(=O)Cn1c(=O)cc(CCN2CCN(c3nccc4sccc34)CC2)c2ccc(F)cc21,inactive,inactive,inactive,–,–,–,–,–,inactive,inactive,–,–,–,78 µM (active),87.6 µM (active),65.4 µM (active),5.56 µM (active),65.2 µM (active),–,–
CCCCOC(=O)CCCCCCCCC(=O)OCCCC,inactive,inactive,inactive,inactive,inactive,inactive,inactive,inactive,inactive,inactive,–,–,–,–,–,–,–,–,–,–
COc1cc(S(=O)(=O)O)c(C)cc1N=Nc1c(O)ccc2cc(S(=O)(=O)O)ccc12,inactive,inactive,inactive,inactive,inactive,inactive,inactive,inactive,inactive,inactive,–,–,–,–,–,–,–,–,–,–
CC(C)c1ccc(C(=O)N=C(N)N)cc1S(C)(=O)=O,–,–,–,inactive,inactive,–,–,–,–,–,0.464 µM (active),13.1 µM (active),0.578 µM (active),–,–,0.297 µM (active),9.24 µM (active),0.545 µM (active),0.337 µM (active),0.69 µM (active)
CCCCCCOCCO,inactive,inactive,inactive,inactive,inactive,inactive,inactive,inactive,inactive,inactive,–,–,–,–,–,–,–,–,–,–
CCCCCCCCCCCC(=O)OC,inactive,inactive,inactive,inactive,inactive,inactive,inactive,inactive,inactive,inactive,–,–,–,–,–,–,–,–,–,–
CCCCCCC(=O)OCC,–,–,inactive,inactive,inactive,inactive,inactive,inactive,inactive,inactive,6.44 µM (active),8.96 µM (active),–,–,–,–,–,–,–,–
OC[C@@H](O)[C@@H](O)[C@H](O)[C@H](O)CO,inactive,inactive,inactive,inactive,inactive,inactive,inactive,inactive,inactive,inactive,–,–,–,–,–,–,–,–,–,–
CC=Cc1ccc(O)c(OC)c1,inactive,inactive,inactive,inactive,inactive,inactive,inactive,inactive,inactive,inactive,–,–,–,–,–,–,–,–,–,–
CCCCCCCCCCCCCO,inactive,inactive,inactive,inactive,inactive,inactive,inactive,inactive,inactive,inactive,–,–,–,–,–,–,–,–,–,–
CNC(=O)[C@H]1O[C@@H](n2cnc3c(NCc4cc(Cl)ccc4OCc4cc(C)no4)ncnc32)[C@H](O)[C@@H]1N,inactive,inactive,inactive,inactive,inactive,inactive,inactive,inactive,inactive,inactive,–,–,–,–,–,–,–,–,–,–
